# The list is not random: actives were taken first. Their share in the collection is about 12%.
# HP1b binding inh: inhibitors of HP1-beta chromodomain binding to methylated histone tails | P83916 | AlphaScreen HP1-beta / biotin-H3K9me3 peptide binding | Potency, µM (top dose mostly 114 µM), for the others: top-dose activity change, negative = inhibition, most hits filed as inhibitors | 390,000 compounds, 0.56% hits | AID 540317; further: nearly all actives have a fitted effect of over 70% in size
#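 Compound inhibition of the preformed complex between 50 nM HP1-beta and 50 nM biotinylated H3K9me3 peptide was read by AlphaScreen. Buffer was PBS pH 7.4 with 0.01% Tween-20. Incubations ran 30 min at room temperature, with 10 ug/mL donor/acceptor beads.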
# G9a inh: G9a (human) methyltransferase inhibition. 350,000 compounds, 8.8% hits. Potency, µM (highest dose often 102 µM), inactives show top-dose activity, negative = inhibition, actives largely listed as inhibitors. G9a H3K9 monomethylation, AlphaScreen, 2 h. AID 504332; further: on the % scale 0 is the no-effect control and ±100 the full control effect; nearly all actives have a fitted effect of over 75% in size
#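 Readings reflect AlphaScreen signal from monomethyl-H3K9 antibody detection. HMT at 20 nM; substrate b-H3K9 500 nM; cofactor SAM 20 uM; 2 h RT reaction; compounds tested as titrations in qHTS with 15 min preincubation.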
# JMJD2A Tudor: JMJD2A Tudor domain (human) inhibition; Potency, µM (series often up to 114 µM), for inactives: at the top dose activity change, negative = inhibition, hits mostly inhibitors; 390,000 compounds, 4.4% hits; O75164; AlphaScreen JMJD2A-Tudor / H3K4me3 peptide binding; further: on the % scale 0 is the no-effect control and ±100 the full control effect; nearly all actives have a fitted effect of over 50% in size
# BAZ2B block: blocks human BAZ2B | Q9UIF8 | AlphaScreen BAZ2B-H3K14Ac peptide displacement | Potency, µM (highest dose often 114 µM), for inactives: top-dose activity change, negative = inhibition, most hits filed as inhibitors | 360,000 compounds, 4.4% hits | AID 504333; further: on the % scale 0 is the no-effect control and ±100 the full control effect; nearly all actives have a fitted effect of over 60% in size
#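 Multi-concentration screen (max 110 uM) measuring displacement of acetylated histone H3 peptide from BAZ2B by AlphaScreen, using 50 nM protein, 50 nM peptide and 10 ug/mL streptavidin donor plus Ni-chelate acceptor beads.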
# L3MBTL1 block: inhibitors of human L3MBTL1; AlphaScreen L3MBTL1–H3K9me1 peptide binding; Potency, µM (doses to about 57.1 µM), for inactives: top-dose activity, negative = inhibition, usual class: inhibitors; 230,000 compounds, 0.66% hits; further: on the % scale 0 is the no-effect control and ±100 the full control effect; nearly all actives have a fitted effect of over 60% in size
#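 L3MBTL1 50 nM + b-AHA-H3(1-15)K9me1 75 nM, 30 min RT; compound added, 30 min RT; streptavidin donor/Ni-chelate acceptor beads 10 ug/mL each final, 30 min RT dark; AlphaScreen read.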
# Sfp PPTase inh: inhibitors of Bacillus subtilis Sfp phosphopantetheinyl transferase; Biochemical Sfp PPTase activity, qHTS; Potency, µM, without a hit: largest response in the series, negative = inhibition, hits mostly inhibitors; 310,000 compounds, 3.5% hits;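 further: the enzyme is Sfp with the accession as filed and its product quenches rhodamine fluorescence; 0% = enzyme reaction without inhibitor and -100% = no enzyme wells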
#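 Buffer: 50 mM Hepes-Na pH 7.6, 10 mM MgCl2, 0.01% Nonidet P-40, 0.01% BSA. Enzyme 15 nM, pre-exposed to compound 15 min; substrates then added and fluorescence change tracked over 30 min.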
# Active calls of the source: *; ? = inconclusive; · = not tested or not shown; [ ] = dose if it differs, or a comment. The call rests on the fitted dose curve; in most records, active means well fitted curve in the direction sought with a large enough effect; inconclusive means small, poorly fitted or top-dose-only effect, or another doubt; inactive means no such curve, though single readings can be large; an effect the other way counts as inactive or inconclusive. Potency means the concentration at half of the fitted maximal effect.
SMILES,HP1b binding inh,G9a inh,JMJD2A Tudor,BAZ2B block,L3MBTL1 block,Sfp PPTase inh
CCOC(=O)C1=C(C)N=C2SCCC(=O)N2C1c1ccc(OCc2ccccc2)c(OC)c1 (stereo not drawn),26.3%,-1.7%[59 µM],-26.8%,-19.4%,·,·
CC/C(O)=C(\C#N)c1nnc2n1CCCCC2,-12.5%,2.4%[0.501 µM],3.55µM*,79.4µM*,4.5%,89.1µM*
CC(=O)Nc1nc(C)c(-c2csc(Nc3ccccn3)n2)s1,18.2%,-32.2%,-14.7%,?,-9.6%,-9.0%
Cc1cc(C)nc(SCc2csc(-c3ccccc3)n2)n1,116.2%,34.1%[59 µM],66.2%,37.0%,26.2%,-17.4%
COc1ccc(C(=O)/C=C/C(=O)N(CC(=O)NC2CCCCC2)Cc2ccccc2)c(O)c1,33.2%,·,-16.8%,?,5.3%,1.78µM*
COc1ccc(-c2nc3ccccc3c(=O)n2CCOc2cccc(C)c2C)cc1,92.5%,66.3%[59 µM],5.8%,-5.7%,5.7%,-9.5%
CCCS(=O)(=O)c1c(S(=O)(=O)CCC)c2ccc(C(C)=O)cn2c1C(=O)OC,-2.6%,35.5µM*,-9.6%,-4.6%,1.8%,4.0%
CS(=O)(=O)O/N=C1\CCCCC1c1ccc([N+](=O)[O-])cc1[N+](=O)[O-] (stereo not drawn),21.7%,39.8µM*,-7.0%,-19.5%,·,-7.8%
COC1=C(Nc2ccc(C)cc2)C(=O)c2ccccc2C1=O,15.8µM*,8.91µM*,10µM*,7.94µM*,15.8µM*,-26.0%
COc1ccc(Cl)cc1NC(=O)C1CSC(c2ccncc2)=N1 (stereo not drawn),19.3%,11.2µM*,-14.3%,-20.4%,7.9%,?
Cc1cc2cc(CN(Cc3ccc4c(c3)OCO4)Cc3nnnn3C3CCCC3)c(=O)[nH]c2cc1C,16.7%,-7.7%[59 µM],-3.1%,·,-0.3%,-0.1%
Cc1ccc(S(=O)(=O)Nc2ccc(N=Nc3ccc(O)cc3)cc2)cc1,?,-18.9%[59 µM],?,44.7µM*,-7.9%,-29.5%
CC(=O)Nc1ccc(NC(=O)COC(=O)c2ccccc2SCC(=O)N2CCCC2)cc1,25.1%,17.8µM*,-23.3%,4.2%,-2.2%,·
O=c1[nH]n(-c2ccccc2Cl)c(=O)c2ccccc12,24.6%,-6.1%,-3.5%,2.9%,·,2.5%
CCCS(=O)(=O)c1c(S(=O)(=O)CCC)c2c(N)cccn2c1C(=O)OC,50.2%,·,-21.5%,?,4.9%,28.2µM*
CCOc1ccc(NC(=S)NNc2ccnc3cc(Cl)ccc23)cc1,11.2µM*,7.08µM*,22.4µM*,?,-29.9%,20µM*
Cc1nn(C(=O)CCC(=O)NCCc2ccccc2)c2ccccc12,60.4%,·,-10.3%,-13.4%,·,0.3%
Cc1ccc(-c2ccc(SCC(=O)N3CCN(c4ccccc4)CC3)nn2)cc1,26.6%,-8.1%,-16.6%,-3.1%,6.2%,-13.9%
COc1ccc(NC(=O)CSc2oc(-c3ccc(C)cc3)nc2S(=O)(=O)c2ccc(C)cc2)c(OC)c1,?,?,56.2µM*,0.7%,·,·
Cc1cccc(C)c1OCCn1c(C2CC(=O)N(c3cccc(Cl)c3)C2)nc2ccccc21 (stereo not drawn),21.1%,-34.3%[59 µM],-20.8%,-9.5%,·,·
S=C(Nc1cccnc1)NC1CCCCCCC1,30.4%,14.0%[59 µM],-2.4%,-0.4%,3.4%,2.6%
CCCCN(C(=O)CN1C(=O)C2CCCCC2C1=O)c1c(N)n(CCC)c(=O)[nH]c1=O (stereo not drawn),-1.7%,?,-2.8%,-7.7%,12.1%,·
O=C(Nc1ccc(C2=NCCN2)cc1)c1ccc(C(=O)Nc2ccc(C3=NCCN3)cc2)c(Cl)c1,?,25.1µM*,56.2µM*,-28.5%,-20.1%,9.0%
COc1cccc(C(=O)COc2ccc(NC(=O)c3ccccc3)cc2)c1,41.0%,13.2%,-2.1%,-3.3%,·,16.8%
C/C(=N\Nc1ccc(C)c(Cl)c1)c1cccnc1,45.4%,11.2µM*,-16.7%,-38.0%,·,-5.3%
SMILES,HP1b binding inh,G9a inh,JMJD2A Tudor,BAZ2B block,L3MBTL1 block,Sfp PPTase inh
CN1CCN(CCCNC(=O)c2ccc(/C=C3\Sc4ccccc4N(Cc4ccc(F)cc4)C3=O)cc2)CC1,-15.0%,?,?,?,·,44.7µM*
O=c1c(-c2cc(F)cc(F)c2)nc2cnc(N3CCOCC3)nc2n1-c1ccccc1,·,0.7%[12.7 µM],·,·,·,0.2%
CC[C@H](C)[C@H](NC(=O)[C@@H](NC(=O)[C@@H](NC(=O)[C@H](CCC(=O)O)NC(=O)[C@H](CCC(=O)O)NC(=O)[C@H](CCC(=O)O)NC(=O)[C@H](C)NC(=O)[C@@H](N)CC(C)C)C(C)C)C(C)C)C(=O)N[C@@H](CCCNC(=N)N)C(=O)N[C@@H](CO)C(=O)N[C@@H](C)C(=O)N[C@@H](CC(N)=O)C(=O)N[C@@H](Cc1ccccc1)C(=O)N[C@H](C(=O)N[C@@H](CC(=O)O)C(=O)N[C@@H](CC(N)=O)C(=O)O)[C@@H](C)O,·,·,·,·,·,4.7%
Brc1c(CSc2nncn2-c2ccccc2)nc2sccn12,13.1%,42.6%[59 µM],-15.3%,39.1%,46.8%,-3.5%
CN1CCN(C(=O)c2ccc3c(=O)n(Cc4ccco4)c(=S)[nH]c3c2)CC1,17.2%,44.7µM*,12.6µM*,-5.1%,·,-5.1%
Cc1cccc(C=CC(=O)c2ccccc2)c1,29.6%,·,65.1%,·,·,·
CCOc1ccc(NC(=O)Cn2nnc(-c3ccccc3NC(=O)c3cccs3)n2)cc1,-5.2%,-13.7%,56.2µM*,-27.6%,·,?
COc1ccc(NC(=O)c2c3c(nc4ccccc24)CCC3)cc1S(=O)(=O)N1CCOCC1,-30.4%,?,?,50.1µM*,31.6µM*,13.8%
O=C(c1ccc2c(c1)N(Cc1ccccc1)C(=O)c1ccccc1S2(=O)=O)N1CCN(c2ccccn2)CC1,30.9%,-5.5%[59 µM],-14.8%,-20.1%,·,·
O=C(Cn1cc([N+](=O)[O-])cn1)Nc1ccc(Cn2cc(Br)cn2)cc1,20.2%,2.24µM*,-5.7%,-38.0%,4.2%,0.9%
CN(CCc1ccccn1)C1CC(=O)N(c2ccc(Cl)cc2)C1=O (stereo not drawn),48.2%,5.01µM*,-21.5%,-3.9%,·,-17.1%
Oc1ccc(NCc2cccc(OCc3ccccc3)c2)cc1,?,12.6µM*,50.1µM*,-28.8%,?,?
Cc1ccc(-n2nnc(-c3nccs3)n2)cc1,55.6%,1.9%[59 µM],-2.8%,5.5%,22.5%,-6.0%
O=C(C=Cc1ccc2c(c1)OCO2)c1ccccc1,53.9%,·,13.1%,·,·,·
Cc1ccc(NC(=O)CN(C)C(=O)c2cccc(-n3cccc3)c2)cc1,20µM*,25.1µM*,?,11.2µM*,3.98µM*,·
CCc1nnc(NC(=O)CN2C(=O)c3ccccc3S2(=O)=O)s1,14.7%,-7.6%[59 µM],-35.6%,-5.4%,·,12.1%
Cc1cccc(CCNC(=O)CNS(=O)(=O)c2ccc3nc(C)sc3c2)c1,34.9%,6.5%,-18.0%,-18.9%,·,14.9%
CCc1ccc(-c2nc(CN3CCCC(C(=O)O)C3)c(C)o2)cc1 (stereo not drawn),29.8%,?,-19.1%,3.8%,·,16.2%
O=C1/C(=C\c2ccc(O)c(O)c2)Oc2c1ccc(O[C@@H]1O[C@H](CO)[C@@H](O)[C@H](O)[C@H]1O)c2O,-21.0%,·,?,·,·,?
COc1ccc(OC)c(NC(=O)c2c(NCc3sccc3C)sc3c2CCCCC3)c1,0.3%,?,?,?,·,·
N#CCC(=O)N1CC2(CC(c3cccc(NC(=O)COc4ccc(Cl)cc4)c3)=NO2)C[C@@H]1C(N)=O (stereo partly drawn),22.7%,-0.9%[59 µM],-9.1%,-9.8%,·,5.6%
CC12CCC(=O)N1C(C(=O)Nc1cc(S(=O)(=O)N3CCCCCC3)ccc1OCC(F)(F)F)CS2 (stereo not drawn),24.8%,·,-15.9%,-10.4%,·,8.4%
CC(C)c1c(O)ccc2c1CCC1[C@@](C)(C=O)CCC[C@@]21C (stereo partly drawn),·,-3.2%[2.33 µM],·,·,·,2.9%

# Source: PubChem BioAssay
